{
  "source": "PubChem BioAssay (Tox21)",
  "note": "“And” between values parts separate entries of the source, which are not always exact repeats. Equal entries are not always repeated. Results filed as inconclusive are left out. A call without a number means that no potency is given here. A structure can be active in one record and inactive in another. The source made the active and inactive calls. Unless noted, calls come from the whole dose curve; as a rule, active = well fitted curve in the direction sought with a large enough effect in the repeat runs; inconclusive = weak or mixed curves; inactive = no such curve, though single readings can be large; an effect the other way counts as inactive or inconclusive.",
  "data": [
    {"test": "qHTS assay to identify small molecule HDAC inhibitors - cell viability counter screen (AID 1259365); note: nearly all actives have a fitted effect of over 50% in size", "conditions": "HCT-116 viability, CellTiter-Glo ATP luminescence, 2 h; series mostly up to 92.4 µM", "how_it_was_run": "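Viability readout: CellTiter-Glo luminescence. Wild-type HCT-116 cells, 2hr compound treatment following overnight attachment at 37 C.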", "values": [
      {"smiles": "ClCCOCCCl", "outcome": "inactive"},
      {"smiles": "Nc1ccc(N)cc1", "outcome": "inactive"},
      {"smiles": "O=S(=O)(O)OOS(=O)(=O)O", "outcome": "inactive"},
      {"smiles": "CC12CC1(C)C(=O)N(c1cc(Cl)cc(Cl)c1)C2=O", "note": "(configuration not stated)", "outcome": "inactive"},
      {"smiles": "OCCCCO", "outcome": "inactive"},
      {"smiles": "COC(=O)Nc1cccc(OC(=O)Nc2cccc(C)c2)c1", "outcome": "inactive"},
      {"smiles": "N#Cc1cccc(C#N)c1", "outcome": "inactive"},
      {"smiles": "COP(=S)(OC)Oc1ccc(SC)c(C)c1", "outcome": "inactive"},
      {"smiles": "O=C/C=C/c1ccccc1", "outcome": "inactive"},
      {"smiles": "CCCCCCCCCCCCCCCCCC(=O)O", "outcome": "inactive"},
      {"smiles": "CC(=O)/C=C/c1ccccc1", "outcome": "inactive"},
      {"smiles": "Cl[C@H]1OCCO[C@@H]1Cl", "outcome": "inactive"},
      {"smiles": "C[C@H]1C(=O)O[C@@H]2CCN3CC=C(COC(=O)[C@](C)(O)[C@]1(C)O)[C@H]23", "outcome": "inactive"},
      {"smiles": "[N-]=[N+]=CC(=O)OC[C@H](N)C(=O)O", "outcome": "inactive"},
      {"smiles": "Cc1ccc(N=C=O)cc1N=C=O", "outcome": "inactive"},
      {"smiles": "c1ccc2c(c1)CCCC2", "outcome": "inactive"},
      {"smiles": "CNC(=O)Oc1cccc2ccccc12", "outcome": "inactive"},
      {"smiles": "Cc1ccc(N)cc1", "outcome": "inactive"},
      {"smiles": "O=[N+]([O-])c1cc([As](=O)(O)O)ccc1O", "outcome": "inactive"}
    ]},
    {"test": "qHTS assay to identify small molecule agonists of the sonic hedgehog signaling (Shh) pathway - cell viability counter screen (AID 1259366); note: nearly all actives have a fitted effect of over 50% in size; note: potency is the fitted concentration of half-maximal effect", "conditions": "NIH/3T3 Gli1-Luc viability, CellTiter-Fluor, 24 h; series mostly up to 92.4 µM", "how_it_was_run": "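Viability measured fluorometrically (CellTiter-Fluor, 1hr, 37C) in 3T3 Gli1-Luc reporter cells after 23hr compound exposure within a 24hr incubation at 37C/5% CO2.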", "values": [
      {"smiles": "ClCCOCCCl", "Potency": "inactive"},
      {"smiles": "CN(C)C(=O)Nc1cccc(C(F)(F)F)c1", "Potency": "inactive"},
      {"smiles": "CN(C)C(=O)C(c1ccccc1)c1ccccc1", "Potency": "inactive"},
      {"smiles": "Nc1ccc(N)cc1", "Potency": "61.4 µM (active) and inactive"},
      {"smiles": "O=S(=O)(O)OOS(=O)(=O)O", "Potency": "inactive"},
      {"smiles": "CC12CC1(C)C(=O)N(c1cc(Cl)cc(Cl)c1)C2=O", "note": "(configuration not stated)", "Potency": "inactive"},
      {"smiles": "OCCCCO", "Potency": "inactive"},
      {"smiles": "COC(=O)Nc1cccc(OC(=O)Nc2cccc(C)c2)c1", "Potency": "inactive"},
      {"smiles": "N#Cc1cccc(C#N)c1", "Potency": "inactive"},
      {"smiles": "Nc1cc(Cl)cc(Cl)c1", "Potency": "inactive"},
      {"smiles": "CC(C)c1cccc(C(C)C)c1O", "Potency": "inactive"},
      {"smiles": "COP(=S)(OC)Oc1ccc(SC)c(C)c1", "Potency": "inactive"},
      {"smiles": "O=C(O)c1cc(Oc2ccc(C(F)(F)F)cc2Cl)ccc1[N+](=O)[O-]", "Potency": "inactive"},
      {"smiles": "CSc1nnc(C(C)(C)C)c(=O)n1N", "Potency": "inactive"},
      {"smiles": "COc1cc(-c2ccc(N)c(OC)c2)ccc1N", "Potency": "inactive"},
      {"smiles": "O=C/C=C/c1ccccc1", "Potency": "inactive"},
      {"smiles": "CCCCCCCCCCCCCCCCCC(=O)O", "Potency": "inactive"},
      {"smiles": "CC(=O)/C=C/c1ccccc1", "Potency": "inactive"},
      {"smiles": "Cc1ccccc1N", "Potency": "inactive"},
      {"smiles": "CN1C(=O)CCS(=O)(=O)C1c1ccc(Cl)cc1", "note": "(configuration not stated)", "Potency": "inactive"},
      {"smiles": "Cl[C@H]1OCCO[C@@H]1Cl", "Potency": "inactive"},
      {"smiles": "C[C@H]1C(=O)O[C@@H]2CCN3CC=C(COC(=O)[C@](C)(O)[C@]1(C)O)[C@H]23", "Potency": "inactive"},
      {"smiles": "[N-]=[N+]=CC(=O)OC[C@H](N)C(=O)O", "Potency": "inactive"},
      {"smiles": "Cc1ccc(N=C=O)cc1N=C=O", "Potency": "inactive"},
      {"smiles": "COC(C)(C)CCCC(C)C/C=C/C(C)=C/C(=O)OC(C)C", "note": "(configuration not stated)", "Potency": "inactive"},
      {"smiles": "CCOP(=S)(OCC)Oc1ccc([N+](=O)[O-])cc1", "Potency": "inactive"},
      {"smiles": "c1ccc2c(c1)CCCC2", "Potency": "inactive"},
      {"smiles": "CNC(=O)Oc1cccc2ccccc12", "Potency": "inactive"},
      {"smiles": "Cc1ccc(N)cc1", "Potency": "inactive"},
      {"smiles": "CN(C)NC(=O)CCC(=O)O", "Potency": "inactive"},
      {"smiles": "O=[N+]([O-])c1cc([As](=O)(O)O)ccc1O", "Potency": "inactive"}
    ]},
    {"test": "qHTS assay to identify small molecule antagonists of the sonic hedgehog signaling (Shh) pathway - cell viability counter screen (AID 1259367); note: nearly all actives have a fitted effect of over 55% in size; note: potency is the fitted concentration of half-maximal effect", "conditions": "NIH/3T3 Gli1-Luc viability, CellTiter-Fluor, 24 h; series mostly up to 92.4 µM", "how_it_was_run": "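CellTiter-Fluor signal in conditioned medium-stimulated 3T3 Gli1-Luc cells, 23 hr compound exposure, 37C.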", "values": [
      {"smiles": "ClCCOCCCl", "Potency": "inactive"},
      {"smiles": "CN(C)C(=O)Nc1cccc(C(F)(F)F)c1", "Potency": "inactive"},
      {"smiles": "CN(C)C(=O)C(c1ccccc1)c1ccccc1", "Potency": "inactive"},
      {"smiles": "Nc1ccc(N)cc1", "Potency": "61.4 µM (active) and 54.5 µM (active) and inactive"},
      {"smiles": "O=S(=O)(O)OOS(=O)(=O)O", "Potency": "inactive"},
      {"smiles": "CC12CC1(C)C(=O)N(c1cc(Cl)cc(Cl)c1)C2=O", "note": "(configuration not stated)", "Potency": "inactive"},
      {"smiles": "OCCCCO", "Potency": "inactive"},
      {"smiles": "COC(=O)Nc1cccc(OC(=O)Nc2cccc(C)c2)c1", "Potency": "inactive"},
      {"smiles": "N#Cc1cccc(C#N)c1", "Potency": "inactive"},
      {"smiles": "Nc1cc(Cl)cc(Cl)c1", "Potency": "inactive"},
      {"smiles": "CC(C)c1cccc(C(C)C)c1O", "Potency": "inactive"},
      {"smiles": "COP(=S)(OC)Oc1ccc(SC)c(C)c1", "Potency": "inactive"},
      {"smiles": "O=C(O)c1cc(Oc2ccc(C(F)(F)F)cc2Cl)ccc1[N+](=O)[O-]", "Potency": "inactive"},
      {"smiles": "CSc1nnc(C(C)(C)C)c(=O)n1N", "Potency": "inactive"},
      {"smiles": "COc1cc(-c2ccc(N)c(OC)c2)ccc1N", "Potency": "inactive"},
      {"smiles": "O=C/C=C/c1ccccc1", "Potency": "inactive"},
      {"smiles": "CCCCCCCCCCCCCCCCCC(=O)O", "Potency": "inactive"},
      {"smiles": "CC(=O)/C=C/c1ccccc1", "Potency": "inactive"},
      {"smiles": "Cc1ccccc1N", "Potency": "inactive"},
      {"smiles": "CN1C(=O)CCS(=O)(=O)C1c1ccc(Cl)cc1", "note": "(configuration not stated)", "Potency": "inactive"},
      {"smiles": "Cl[C@H]1OCCO[C@@H]1Cl", "Potency": "inactive"},
      {"smiles": "C[C@H]1C(=O)O[C@@H]2CCN3CC=C(COC(=O)[C@](C)(O)[C@]1(C)O)[C@H]23", "Potency": "inactive"},
      {"smiles": "[N-]=[N+]=CC(=O)OC[C@H](N)C(=O)O", "Potency": "inactive"},
      {"smiles": "Cc1ccc(N=C=O)cc1N=C=O", "Potency": "inactive"},
      {"smiles": "COC(C)(C)CCCC(C)C/C=C/C(C)=C/C(=O)OC(C)C", "note": "(configuration not stated)", "Potency": "inactive"},
      {"smiles": "CCOP(=S)(OCC)Oc1ccc([N+](=O)[O-])cc1", "Potency": "inactive"},
      {"smiles": "c1ccc2c(c1)CCCC2", "Potency": "inactive"},
      {"smiles": "CNC(=O)Oc1cccc2ccccc12", "Potency": "inactive"},
      {"smiles": "Cc1ccc(N)cc1", "Potency": "inactive"},
      {"smiles": "CN(C)NC(=O)CCC(=O)O", "Potency": "inactive"},
      {"smiles": "O=[N+]([O-])c1cc([As](=O)(O)O)ccc1O", "Potency": "inactive"}
    ]},
    {"test": "qHTS assay to identify small molecule agonists of the sonic hedgehog signaling (Shh) pathway (AID 1259368; calls by dose curve; note: nearly all actives have a fitted effect of over 15% in size)", "conditions": "NIH/3T3 Gli1-Luc reporter, luciferase, 24 h, stronger effect = higher value; series mostly up to 92.4 µM", "how_it_was_run": "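Quantitative high-throughput format using a Gli1-driven firefly luciferase reporter line derived from NIH/3T3 cells. After a 24 hr compound treatment at 37 C and 5% CO2, luminescence reported Gli1 response element activity.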", "values": [
      {"smiles": "ClCCOCCCl", "outcome": "inactive"},
      {"smiles": "CN(C)C(=O)Nc1cccc(C(F)(F)F)c1", "outcome": "inactive"},
      {"smiles": "CN(C)C(=O)C(c1ccccc1)c1ccccc1", "outcome": "inactive"},
      {"smiles": "Nc1ccc(N)cc1", "outcome": "inactive"},
      {"smiles": "O=S(=O)(O)OOS(=O)(=O)O", "outcome": "inactive"},
      {"smiles": "CC12CC1(C)C(=O)N(c1cc(Cl)cc(Cl)c1)C2=O", "note": "(configuration not stated)", "outcome": "inactive"},
      {"smiles": "OCCCCO", "outcome": "inactive"},
      {"smiles": "COC(=O)Nc1cccc(OC(=O)Nc2cccc(C)c2)c1", "outcome": "inactive"},
      {"smiles": "N#Cc1cccc(C#N)c1", "outcome": "inactive"},
      {"smiles": "Nc1cc(Cl)cc(Cl)c1", "outcome": "inactive"},
      {"smiles": "CC(C)c1cccc(C(C)C)c1O", "outcome": "inactive"},
      {"smiles": "COP(=S)(OC)Oc1ccc(SC)c(C)c1", "outcome": "inactive"},
      {"smiles": "O=C(O)c1cc(Oc2ccc(C(F)(F)F)cc2Cl)ccc1[N+](=O)[O-]", "outcome": "inactive"},
      {"smiles": "CSc1nnc(C(C)(C)C)c(=O)n1N", "outcome": "inactive"},
      {"smiles": "COc1cc(-c2ccc(N)c(OC)c2)ccc1N", "outcome": "inactive"},
      {"smiles": "O=C/C=C/c1ccccc1", "outcome": "inactive"},
      {"smiles": "CCCCCCCCCCCCCCCCCC(=O)O", "outcome": "inactive"},
      {"smiles": "CC(=O)/C=C/c1ccccc1", "outcome": "inactive"},
      {"smiles": "Cc1ccccc1N", "outcome": "inactive"},
      {"smiles": "CN1C(=O)CCS(=O)(=O)C1c1ccc(Cl)cc1", "note": "(configuration not stated)", "outcome": "inactive"},
      {"smiles": "Cl[C@H]1OCCO[C@@H]1Cl", "outcome": "inactive"},
      {"smiles": "C[C@H]1C(=O)O[C@@H]2CCN3CC=C(COC(=O)[C@](C)(O)[C@]1(C)O)[C@H]23", "outcome": "inactive"},
      {"smiles": "[N-]=[N+]=CC(=O)OC[C@H](N)C(=O)O", "outcome": "inactive"},
      {"smiles": "Cc1ccc(N=C=O)cc1N=C=O", "outcome": "inactive"},
      {"smiles": "COC(C)(C)CCCC(C)C/C=C/C(C)=C/C(=O)OC(C)C", "note": "(configuration not stated)", "outcome": "inactive"},
      {"smiles": "CCOP(=S)(OCC)Oc1ccc([N+](=O)[O-])cc1", "outcome": "inactive"},
      {"smiles": "c1ccc2c(c1)CCCC2", "outcome": "inactive"},
      {"smiles": "CNC(=O)Oc1cccc2ccccc12", "outcome": "inactive"},
      {"smiles": "Cc1ccc(N)cc1", "outcome": "inactive"},
      {"smiles": "CN(C)NC(=O)CCC(=O)O", "outcome": "inactive"},
      {"smiles": "O=[N+]([O-])c1cc([As](=O)(O)O)ccc1O", "outcome": "inactive"}
    ]}
  ]
}
